Article PMC11006913

Tests used:
Assay in all cases: PBM; 200 nM protein, PBS
Settings in all cases: dsDNA, one strand shown
HOXB6 [1] = target: HOXB6 (Homo sapiens, UniProt P17509 132-218, K202E)
HOXB6 [2] = target: HOXB6 (Homo sapiens, UniProt P17509 132-218)
SIX6 = target: T1, SIX6 (Homo sapiens, UniProt O95475 114-200, T165G)
T1 sequence: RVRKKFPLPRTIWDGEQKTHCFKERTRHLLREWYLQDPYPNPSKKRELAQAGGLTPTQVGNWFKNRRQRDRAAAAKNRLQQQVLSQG

Chain of HOXB6 (Homo sapiens, UniProt P17509 132-218, K202E) (P17509 132-218 K202E): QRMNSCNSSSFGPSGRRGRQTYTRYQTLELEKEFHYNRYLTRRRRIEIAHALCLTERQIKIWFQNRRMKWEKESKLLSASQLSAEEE
Chain of HOXB6 (Homo sapiens, UniProt P17509 132-218) (P17509 132-218): as the sequence (P17509 132-218 K202E) above, with E71K counted along it

Sequence | binding signal (HOXB6 [1]) | binding signal (HOXB6 [2]) | binding signal (SIX6)
CCCCGGTC | 8.98 upbm affinity estimate (log intensity, higher = more binding, comparable within an allelic series) | 9.03 upbm affinity estimate (log intensity, higher = more binding, comparable within an allelic series) | –
GGCTCGAC | 9.13 upbm affinity estimate (log intensity, higher = more binding, comparable within an allelic series) | 8.81 upbm affinity estimate (log intensity, higher = more binding, comparable within an allelic series) | –
CTCGGCTC | 9.06 upbm affinity estimate (log intensity, higher = more binding, comparable within an allelic series) | 8.95 upbm affinity estimate (log intensity, higher = more binding, comparable within an allelic series) | –
AATGATTG | 9.68 upbm affinity estimate (log intensity, higher = more binding, comparable within an allelic series) | 10.7 upbm affinity estimate (log intensity, higher = more binding, comparable within an allelic series) | –
AGGGAGGA | 9.04 upbm affinity estimate (log intensity, higher = more binding, comparable within an allelic series) | 9.03 upbm affinity estimate (log intensity, higher = more binding, comparable within an allelic series) | –
GGGCCCCA | 8.9 upbm affinity estimate (log intensity, higher = more binding, comparable within an allelic series) | 8.9 upbm affinity estimate (log intensity, higher = more binding, comparable within an allelic series) | –
CAAAATGG | 9.63 upbm affinity estimate (log intensity, higher = more binding, comparable within an allelic series) | 10.4 upbm affinity estimate (log intensity, higher = more binding, comparable within an allelic series) | –
CGCACACC | 9.16 upbm affinity estimate (log intensity, higher = more binding, comparable within an allelic series) | 9.11 upbm affinity estimate (log intensity, higher = more binding, comparable within an allelic series) | –
AGTCCTCC | 9.17 upbm affinity estimate (log intensity, higher = more binding, comparable within an allelic series) | 9.06 upbm affinity estimate (log intensity, higher = more binding, comparable within an allelic series) | –
AATTTCGG | 9.51 upbm affinity estimate (log intensity, higher = more binding, comparable within an allelic series) | 10.2 upbm affinity estimate (log intensity, higher = more binding, comparable within an allelic series) | –
AAGGGACC | 9.07 upbm affinity estimate (log intensity, higher = more binding, comparable within an allelic series) | 8.97 upbm affinity estimate (log intensity, higher = more binding, comparable within an allelic series) | –
ACTATTCA | 9.59 upbm affinity estimate (log intensity, higher = more binding, comparable within an allelic series) | 10.2 upbm affinity estimate (log intensity, higher = more binding, comparable within an allelic series) | –
GGCGTGGA | 9.09 upbm affinity estimate (log intensity, higher = more binding, comparable within an allelic series) | 9.03 upbm affinity estimate (log intensity, higher = more binding, comparable within an allelic series) | –
CCGACTCC | 9.11 upbm affinity estimate (log intensity, higher = more binding, comparable within an allelic series) | 9.01 upbm affinity estimate (log intensity, higher = more binding, comparable within an allelic series) | –
CTGGTCCC | 9.06 upbm affinity estimate (log intensity, higher = more binding, comparable within an allelic series) | 9.01 upbm affinity estimate (log intensity, higher = more binding, comparable within an allelic series) | –
GCTTGCCC | 9.05 upbm affinity estimate (log intensity, higher = more binding, comparable within an allelic series) | 9.1 upbm affinity estimate (log intensity, higher = more binding, comparable within an allelic series) | –
TGACTTAA | 9.69 upbm affinity estimate (log intensity, higher = more binding, comparable within an allelic series) | 10.5 upbm affinity estimate (log intensity, higher = more binding, comparable within an allelic series) | –
CCTCGGAC | 9.1 upbm affinity estimate (log intensity, higher = more binding, comparable within an allelic series) | 8.96 upbm affinity estimate (log intensity, higher = more binding, comparable within an allelic series) | –
ATCACATG | 9.52 upbm affinity estimate (log intensity, higher = more binding, comparable within an allelic series) | 9.98 upbm affinity estimate (log intensity, higher = more binding, comparable within an allelic series) | –
AAAAAAAT | 9.72 upbm affinity estimate (log intensity, higher = more binding, comparable within an allelic series) | 10.2 upbm affinity estimate (log intensity, higher = more binding, comparable within an allelic series) | –

Sequence | binding signal (HOXB6 [1]) | binding signal (HOXB6 [2]) | binding signal (SIX6)
GCTGGCTA | 9.09 upbm affinity estimate (log intensity, higher = more binding, comparable within an allelic series) | 9 upbm affinity estimate (log intensity, higher = more binding, comparable within an allelic series) | –
CCCTGGGA | 8.98 upbm affinity estimate (log intensity, higher = more binding, comparable within an allelic series) | 8.98 upbm affinity estimate (log intensity, higher = more binding, comparable within an allelic series) | –
CCACGGAC | 9.01 upbm affinity estimate (log intensity, higher = more binding, comparable within an allelic series) | 9.02 upbm affinity estimate (log intensity, higher = more binding, comparable within an allelic series) | –
AGCGAGGG | 9.04 upbm affinity estimate (log intensity, higher = more binding, comparable within an allelic series) | 8.99 upbm affinity estimate (log intensity, higher = more binding, comparable within an allelic series) | –
AGGCGGAC | 9.08 upbm affinity estimate (log intensity, higher = more binding, comparable within an allelic series) | 9.04 upbm affinity estimate (log intensity, higher = more binding, comparable within an allelic series) | –
CCCAGCTC | 9.08 upbm affinity estimate (log intensity, higher = more binding, comparable within an allelic series) | 9.08 upbm affinity estimate (log intensity, higher = more binding, comparable within an allelic series) | –
CGGTAGGC | 9.06 upbm affinity estimate (log intensity, higher = more binding, comparable within an allelic series) | 8.98 upbm affinity estimate (log intensity, higher = more binding, comparable within an allelic series) | –
GGCGGCAC | 9.08 upbm affinity estimate (log intensity, higher = more binding, comparable within an allelic series) | 9.21 upbm affinity estimate (log intensity, higher = more binding, comparable within an allelic series) | –
CCAATTTC | 9.48 upbm affinity estimate (log intensity, higher = more binding, comparable within an allelic series) | 10.1 upbm affinity estimate (log intensity, higher = more binding, comparable within an allelic series) | –
TCTCATAA | 9.55 upbm affinity estimate (log intensity, higher = more binding, comparable within an allelic series) | 10.4 upbm affinity estimate (log intensity, higher = more binding, comparable within an allelic series) | –
AAATCGAC | 9.47 upbm affinity estimate (log intensity, higher = more binding, comparable within an allelic series) | 10.1 upbm affinity estimate (log intensity, higher = more binding, comparable within an allelic series) | –
CCGGAGCG | 9.07 upbm affinity estimate (log intensity, higher = more binding, comparable within an allelic series) | 9.17 upbm affinity estimate (log intensity, higher = more binding, comparable within an allelic series) | –
AAGGGAGC | 9.01 upbm affinity estimate (log intensity, higher = more binding, comparable within an allelic series) | 8.99 upbm affinity estimate (log intensity, higher = more binding, comparable within an allelic series) | –
AGACACCC | – | – | 10.5 upbm affinity estimate (log intensity, higher = more binding, comparable within an allelic series)
CAACATAA | 9.7 upbm affinity estimate (log intensity, higher = more binding, comparable within an allelic series) | 10.4 upbm affinity estimate (log intensity, higher = more binding, comparable within an allelic series) | –
CTGCCTGC | 9.03 upbm affinity estimate (log intensity, higher = more binding, comparable within an allelic series) | 8.97 upbm affinity estimate (log intensity, higher = more binding, comparable within an allelic series) | –
CGGTGTGC | 9.02 upbm affinity estimate (log intensity, higher = more binding, comparable within an allelic series) | 8.92 upbm affinity estimate (log intensity, higher = more binding, comparable within an allelic series) | –
AATGGCTA | 9.56 upbm affinity estimate (log intensity, higher = more binding, comparable within an allelic series) | 10.8 upbm affinity estimate (log intensity, higher = more binding, comparable within an allelic series) | –
AGGTGTAA | – | – | 10.5 upbm affinity estimate (log intensity, higher = more binding, comparable within an allelic series)
ACGCCGCG | 9.12 upbm affinity estimate (log intensity, higher = more binding, comparable within an allelic series) | 9.15 upbm affinity estimate (log intensity, higher = more binding, comparable within an allelic series) | –
